Molecules are shown by their SMILES. Values without a mark were called inactive. The source made the active and inactive calls. Calls follow the shape of the dose curve; as a rule, active = well fitted curve in the direction sought with a large enough effect in the repeat runs; inconclusive = weak or mixed curves; inactive = flat fitted curve, though single readings scatter.
% is scaled to controls: 0 for no effect and ±100 for the full control effect.

The assay can be described thus: qHTS assay to test for compound auto fluorescence at 590 nm (red) in HEK293 cells (AID 720679). The note with it: red autofluorescence 540/590 nm; series mostly up to 91.3 µM; fluorescence, % of fluorescent control: at the top concentration. The text has this: National Center for Advancing Translational Sciences [NCATS]
NIH Chemical Genomics Center [NCGC]
U.S. Environmental Protection Agency [EPA]
National Institutes of Environmental Health Sciences [NIEHS]
National Toxicology Program [NTP]
U.S. Food and Drug Administration [FDA]
Compound auto fluorescence often interferes with screening of the compound library against various biological targets and signaling pathways. Some of these compounds may have fluorophoric properties. Such properties may interfere with the assay outputs resulting in false positives and/or negatives. To decrease such complications and ensure the compound activities are relevant in terms of biological response, the Tox21 10K compound library was screened for auto fluorescence.
From the fluorophores used as reporter signals in our screening assays, the auto fluorescence equivalencies of compounds against three fluorophores have been evaluated: Triamterene, Fluorescein and Rose Bengal sodium for blue, green and red fluorescence, respectively. The fluorescence intensities were measured using Excitation/Emission wavelengths at 405/460nm, 485/535nm and 540/590nm for blue, green and red labels, respectively. This assay includes the red fluorescence data.
Tox21 Assay Protocol Summary:
2,000 HEK293 cells in 5 uL of culture medium containing 10% dialyzed FBS per well were dispensed into black wall/clear bottom 1536-well plates using a Multidrop Combi Dispenser (Thermo Scientific). The assay plates were incubated for 4-5 hr at 37C to allow cell attachment to the well bottom, followed by the transfer of 23 nL compound or DMSO vehicle by a pintool work station (Kalypsys, San Diego, CA). After the assay plates were incubated overnight at 37C and 5% CO2, fluorescence intensities in the assay plates were measured by an Envision (PerkinElmer, Shelton, CT) plate reader using three labels for measuring blue, green and red fluorescence at […] 460, 535 and 590nm respectively.
Regarding `C=CCCC#N`, the “fluorescence, % of fluorescent control” value was -0.281%.
For the molecule `CCCCCCC1CCOC1=O` (stereo not given), the “fluorescence, % of fluorescent control” value is 0.0335%.
Regarding `NCCOS(=O)(=O)O`, the “fluorescence, % of fluorescent control” value was -0.249%.
For `Clc1nc(Cl)nc(Nc2ccccc2Cl)n1`, the “fluorescence, % of fluorescent control” value was 0.634%.
The same measure, in the same setting: the result for `CN(CCO)CCO` reads -0.358% [at 95.7 µM].
On the same count and under the same terms, the result for `C=C1CC[C@@]2(O)[C@H]3Cc4ccc(O)c5c4[C@@]2(CCN3CC2CC2)[C@H]1O5` reads -0.25% [at 46 µM]; that for `O=C(O)C(Cl)Br` (stereo not given), 0.288% [at 95.7 µM]; that for `[P]#[In]`, -0.0977%.
`CC(C)(C)c1cc(O)ccc1O`: the molecule was called inactive.
With `NC(=O)OCCCc1ccccc1`, the “fluorescence, % of fluorescent control” value is 0.209% [at 46 µM].
`CCOP(=O)(CN(CCO)CCO)OCC`: the “fluorescence, % of fluorescent control” value is -0.27%.
On the same count and under the same terms, the result for `CCC(C(N)=O)N1CCCC1=O` (stereo not given) reads -0.02% [at 46 µM]; that for `CC(C)(C)NC[C@H](O)c1ccc(O)cc1Cl`, -0.0662% [at 46 µM].
Still for that read-out and setting: for `C=CCc1cc(OC)c2c(c1)OCO2` the value was -0.34% [at 95.7 µM].
Same read-out and setting: the result for `CS(=O)(=O)Cl` reads -0.361% [at 95.7 µM]; that for `O=C(Cl)C(Cl)(Cl)Cl`, 0.256%; that for `CCOC(=O)Nc1cccc(OC(=O)Nc2ccccc2)c1`, -0.985%.
As for `Cn1c(CCCC(=O)O)nc2cc(N(CCCl)CCCl)ccc21`, the “fluorescence, % of fluorescent control” value was -0.116% [at 46 µM].
For `CC(=O)CN(CC(C)=O)N=O`, the “fluorescence, % of fluorescent control” value is -0.331%.
Turning to `O=C(CCl)NCO`, the “fluorescence, % of fluorescent control” value is -0.242%.
For `CCOP(=S)(OCC)SCCl`, the “fluorescence, % of fluorescent control” value was -0.0126%.
The same measure, in the same setting: the result for `CCOP(=S)(OCC)Oc1ccc(Cl)cc1Cl` reads -0.374%; that for `COc1ccc(C=O)cc1O`, 0.456%; that for `COc1cccc(C=O)c1`, 0.268%.
Turning to `O=c1[nH]c2ccccc2o1`, the “fluorescence, % of fluorescent control” value was -0.657%.
Still for that read-out and setting: for `COc1cccc([C@@]2(O)CCCC[C@@H]2CN(C)C)c1` the value was -0.28% [at 46 µM]; for `CCC(C)(C#N)N=NC(C)(C#N)CC` (stereo not given), 0.0516%.
Consider `COc1ccc(CN2CCNCC2)c(OC)c1OC`, for which the fluorescence, % of fluorescent control was 0.0575% [at 18.6 µM].
The same measure, in the same setting: for `C#CC(C)(C)O` the value was 0.49% [at 95.7 µM]; for `N=C(N)[Se]`, -0.216%.
As for `CCNP(=S)(OC)O/C(C)=C/C(=O)OC(C)C` (stereo not given), the “fluorescence, % of fluorescent control” value is -0.125%.
As for `CCOC(=O)c1ncn2c1CN(C)C(=O)c1c(I)cccc1-2`, the “fluorescence, % of fluorescent control” value is 0.0146% [at 46 µM].
On the same count and under the same terms, the result for `C=C(C)[C@H]1CN[C@H](C(=O)O)[C@H]1CC(=O)O` reads -0.91% [at 46 µM]; that for `C=C(Cl)CCl`, 0.404%.
For `Cc1ccc2c(c1)C1CN(C)CCC1N2` (stereo not given), the “fluorescence, % of fluorescent control” value is -0.0684% [at 46 µM].
As for `N#CN=C1SCCN1Cc1ccc(Cl)nc1`, the “fluorescence, % of fluorescent control” value is 0.06%.
Same read-out and setting: for `O=CCCl` the value was -0.0027%.
On to `CCCN1CCC[C@@H]2Cc3nc(N)ncc3C[C@H]21`, for which the “fluorescence, % of fluorescent control” value is -0.201% [at 46 µM].
Consider `Nc1c(Cl)c(F)nc(OCC(=O)O)c1Cl`, for which the “fluorescence, % of fluorescent control” value was -0.0761%.
For the molecule `O=C(Cl)/C=C/C(=O)Cl`, the “fluorescence, % of fluorescent control” value was 0.392% [at 95.7 µM].

Values taken from PubChem BioAssay (Tox21).
